Source: PubChem BioAssay
Where “and” joins values, the source holds several entries; their conditions need not be identical. Equal values may be shown once. For some of these results: Potency and affinity values are given separately. Where a structure was tested more than once in an assay, its records may differ in their call. Calls of active or inactive are those of the source. A call without a number means that no potency is given here. Unless noted, the rule behind the calls is not given here.

Key:
[1] = antimalarial activity against Dd2 strain (AID 2302;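 active = growth inhibition above 50% at the single 2 µM test dose, taken to imply half-maximal potency below 2 µM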); conditions: P. falciparum Dd2 in RBCs, LDH growth readout, 72 h; at 2 µM; stronger effect = higher value
[2] = human hepatoma cell viability loss – ATP luminescence, cytotoxicity control for P. falciparum antimalarial project, primary screen (AID 2303;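 active = inhibition above 50%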); conditions: HepG2 viability, 24-48 h, at 10 µM, stronger effect = higher value
[3] = biological target: L-lactate dehydrogenase (Plasmodium falciparum (isolate CDC / Honduras)) (UniProt Q27743); test: PfLDH activity inhibition – cell lysate, 3D7 strain, counter-screen for P. falciparum growth inhibition project (AID 2304); conditions: P. falciparum 3D7 crude extract, LDH APAD/NBT absorbance; at 2 µM; stronger effect = higher value
L-lactate dehydrogenase (Plasmodium falciparum (isolate CDC / Honduras)), sequence (Q27743 whole entry, looked up): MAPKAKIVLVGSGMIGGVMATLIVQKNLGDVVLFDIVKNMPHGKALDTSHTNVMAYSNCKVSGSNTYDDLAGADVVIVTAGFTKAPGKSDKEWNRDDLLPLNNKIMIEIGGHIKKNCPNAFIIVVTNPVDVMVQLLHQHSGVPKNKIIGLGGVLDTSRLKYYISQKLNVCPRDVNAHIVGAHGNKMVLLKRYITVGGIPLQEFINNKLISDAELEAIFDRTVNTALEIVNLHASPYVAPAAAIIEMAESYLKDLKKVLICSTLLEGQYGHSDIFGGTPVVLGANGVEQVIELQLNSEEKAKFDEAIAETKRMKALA

[4] = inhibition of 3D7 malaria parasite growth – strain 3D7 (AID 2306); conditions: P. falciparum 3D7 erythrocytic growth, LDH absorbance, 72 h; at 2 µM; stronger effect = higher value
[5] = biological target: Calcium-dependent protein kinase 1 (Plasmodium falciparum (isolate 3D7)) (UniProt P62344); test: PfCDPK1 kinase inhibitors, biochemical, TCAMS library (AID 1159585; cut-off not given, nearly all actives have IC50 up to about 0.98 µM;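 note: inhibitors leave more ATP so luminescence rises with inhibition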); conditions: recombinant PfCDPK1, Kinase-Glo ATP depletion luminescence
Calcium-dependent protein kinase 1 (Plasmodium falciparum (isolate 3D7)), sequence (P62344 whole entry, looked up): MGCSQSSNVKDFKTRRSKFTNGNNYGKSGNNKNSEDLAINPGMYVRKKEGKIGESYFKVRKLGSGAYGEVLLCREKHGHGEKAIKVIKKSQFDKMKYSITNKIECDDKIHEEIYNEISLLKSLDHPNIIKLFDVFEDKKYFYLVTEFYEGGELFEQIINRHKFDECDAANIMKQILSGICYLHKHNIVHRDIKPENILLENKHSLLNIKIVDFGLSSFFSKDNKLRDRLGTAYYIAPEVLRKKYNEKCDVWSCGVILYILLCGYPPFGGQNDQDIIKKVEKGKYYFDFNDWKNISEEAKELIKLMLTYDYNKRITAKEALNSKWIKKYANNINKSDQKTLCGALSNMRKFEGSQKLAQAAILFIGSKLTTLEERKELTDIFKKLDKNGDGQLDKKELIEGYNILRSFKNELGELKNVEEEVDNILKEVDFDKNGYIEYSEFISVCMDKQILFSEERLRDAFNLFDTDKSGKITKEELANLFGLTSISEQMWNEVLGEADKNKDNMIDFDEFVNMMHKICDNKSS

[6] = biological target: Plasmodium falciparum protein kinase 6 (PK6, PF3D7_1337100) (UniProt Q8IDW1); test: PfPK6 kinase inhibitors, biochemical, TCAMS library (AID 1159586); conditions: recombinant PfPK6, Kinase-Glo ATP depletion luminescence
Plasmodium falciparum protein kinase 6 (PK6, PF3D7_1337100), sequence (Q8IDW1 1-305): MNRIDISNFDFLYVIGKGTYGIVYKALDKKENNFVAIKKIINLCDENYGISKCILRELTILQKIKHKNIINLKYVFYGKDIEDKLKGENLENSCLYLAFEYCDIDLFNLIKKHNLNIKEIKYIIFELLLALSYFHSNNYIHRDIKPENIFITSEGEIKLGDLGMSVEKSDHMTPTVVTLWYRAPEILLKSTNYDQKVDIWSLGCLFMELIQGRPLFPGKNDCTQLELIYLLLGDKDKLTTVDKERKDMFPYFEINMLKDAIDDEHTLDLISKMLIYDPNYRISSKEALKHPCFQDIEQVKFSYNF

[7] = biological target: Protein kinase 7 (PK7), Plasmodium falciparum 3D7 (PF3D7_0213400) (UniProt Q7YTF7); test: inhibition of Plasmodium PK7 catalytic activity – biochemical, TCAMS antimalarial set, Kinase-Glo luminescence (AID 1159587); conditions: recombinant PfPK7, Kinase-Glo ATP depletion luminescence
Protein kinase 7 (PK7), Plasmodium falciparum 3D7 (PF3D7_0213400), sequence (Q7YTF7 1-343): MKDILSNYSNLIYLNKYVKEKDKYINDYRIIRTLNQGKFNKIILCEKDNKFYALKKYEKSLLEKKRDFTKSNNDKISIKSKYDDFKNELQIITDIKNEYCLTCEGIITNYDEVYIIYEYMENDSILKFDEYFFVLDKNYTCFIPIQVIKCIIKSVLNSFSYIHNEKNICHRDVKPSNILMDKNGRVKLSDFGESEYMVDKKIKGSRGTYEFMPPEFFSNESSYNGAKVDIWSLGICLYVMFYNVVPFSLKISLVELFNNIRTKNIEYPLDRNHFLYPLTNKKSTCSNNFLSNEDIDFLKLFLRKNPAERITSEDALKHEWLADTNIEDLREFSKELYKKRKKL

[8] = biological target: Calcium-dependent protein kinase 4 (Plasmodium falciparum (isolate 3D7)) (UniProt Q8IBS5); test: PfCDPK4 kinase inhibitors, biochemical, TCAMS library (AID 1159588; cut-off not given, nearly all actives have IC50 up to about 0.91 µM); conditions: recombinant PfCDPK4, Kinase-Glo ATP depletion luminescence
Calcium-dependent protein kinase 4 (Plasmodium falciparum (isolate 3D7)), sequence (Q8IBS5 whole entry, looked up): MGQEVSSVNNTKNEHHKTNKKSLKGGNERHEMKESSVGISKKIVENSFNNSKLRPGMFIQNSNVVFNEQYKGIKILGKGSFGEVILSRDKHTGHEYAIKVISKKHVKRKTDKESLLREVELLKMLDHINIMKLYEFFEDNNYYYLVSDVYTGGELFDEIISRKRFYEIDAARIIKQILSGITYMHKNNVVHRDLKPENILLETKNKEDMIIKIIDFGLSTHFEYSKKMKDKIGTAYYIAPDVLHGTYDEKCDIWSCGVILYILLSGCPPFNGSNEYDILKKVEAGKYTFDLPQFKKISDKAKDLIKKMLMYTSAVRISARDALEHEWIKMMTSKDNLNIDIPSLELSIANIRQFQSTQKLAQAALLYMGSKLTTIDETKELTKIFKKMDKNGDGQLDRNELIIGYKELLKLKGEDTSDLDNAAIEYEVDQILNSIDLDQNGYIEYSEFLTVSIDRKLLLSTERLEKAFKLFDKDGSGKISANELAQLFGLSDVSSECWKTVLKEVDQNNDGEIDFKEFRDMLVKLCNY

Compound | growth inhibition [1] | inhibition [2] | inhibition [3] | growth inhibition [4] | outcome [5] | outcome [6] | outcome [7] | outcome [8]
Oc1ccc(CN2CCN(CCOC(c3ccccc3)c3ccccc3)CC2)cc1Cl | 77% (active) | 7% (inactive) | 1% (inactive) | 98% (active) | inactive | inactive | inactive | inactive
O=C(NC1CCC(CN2CCC(c3c[nH]c4ccccc34)CC2)CC1)c1ccc(-c2cc(C(F)(F)F)ccc2Cl)o1 (centres undefined) | 34% (inactive) | 5% (inactive) | 3% (inactive) | 102% (active) | inactive | inactive | inactive | inactive
O=C(c1cc(C(=O)NCc2ccc(Cl)cc2)c(=O)n(Cc2ccc(Cl)cc2)c1)c1cc(F)ccc1O | 2% (inactive) | 7% (inactive) | -2% (inactive) | 93% (active) | inactive | inactive | inactive | inactive
COc1cc(/C=C/C(=O)NC2CCC(CN3CCC(c4c[nH]c5ccccc45)CC3)CC2)ccc1O (centres undefined) | 45% (inactive) and 44% (inactive) | 11% (inactive) and 19% (inactive) | -8% (inactive) and -2% (inactive) | 98% (active) and 99% (active) | inactive | inactive | inactive | inactive
COCC(=O)N(Cc1ccccc1-c1cccc(CNCCc2ccccc2)c1)C1CCN(Cc2ccccc2)CC1 | 36% (inactive) | 21% (inactive) | 3% (inactive) | 93% (active) | inactive | inactive | inactive | inactive
Cc1cc2ccc(CNCCc3ccccc3Br)cc2nc1N | 48% (inactive) | -1% (inactive) | 1% (inactive) | 101% (active) | inactive | inactive | inactive | inactive
CCCCOC(C(=O)OCC1CCCN1C)(c1ccccc1)c1ccccc1 (centres undefined) | 2% (inactive) | 3% (inactive) | 6% (inactive) | 100% (active) | inactive | inactive | inactive | inactive
Cc1[nH]c2cc(F)ccc2c1C1=CCN(CCCCC2(C)C(=O)Nc3ccccc32)CC1 (centres undefined) | 90% (active) | 13% (inactive) | -8% (inactive) | 93% (active) | inactive | inactive | inactive | inactive
Oc1ccc2[nH]cc(C3=CCN(CCc4ccccc4)CC3)c2c1 | 60% (active) | 11% (inactive) | 3% (inactive) | 96% (active) | inactive | inactive | inactive | inactive
CC(Cc1ccc(C2=CCNCC2)cc1)NCC(O)c1cccc(C(F)(F)F)c1 (centres undefined) | -2% (inactive) | 27% (inactive) | 0% (inactive) | 89% (active) | inactive | inactive | inactive | inactive
CN1CC=C(c2csc3ccc(NC(=O)Nc4ccc(-c5ccncc5)c(Cl)c4)cc23)CC1 | 101% (active) | 10% (inactive) | 6% (inactive) | 102% (active) | inactive | inactive | inactive | inactive
Cc1ccc(CC(C)NCC(O)c2cccc(Br)c2)cc1 (centres undefined) | 97% (active) | 7% (inactive) | 3% (inactive) | 99% (active) | inactive | inactive | inactive | inactive
Cc1ccc2c(C3=CCN(CCCCC4(C)C(=O)Nc5ccccc54)CC3)c(C)[nH]c2c1 (centres undefined) | 91% (active) | 9% (inactive) | -3% (inactive) | 95% (active) | inactive | inactive | inactive | inactive
COc1ccc(C(=O)[C@H]2C[C@@H]2CN2CC=C(c3c[nH]c4ccc(OC)nc34)CC2)cc1 | 91% (active) | 8% (inactive) | -3% (inactive) | 98% (active) | inactive | inactive | inactive | inactive
COc1ccc(N(c2nc(-c3cc(Cl)ccc3Cl)cs2)C2CCNCC2)cc1 | 4% (inactive) | 17% (inactive) | -2% (inactive) | 91% (active) | inactive | inactive | inactive | inactive
CC[C@H]1CN2CC[C@H]1C[C@H]2[C@H](O)c1cc(-c2cccc(Cl)c2)nc2ccc(OC)cc12 | 99% (active) | 16% (inactive) | 6% (inactive) | 98% (active) | inactive | inactive | inactive | inactive
O=C(NC1CCC(CN2CCC(c3c[nH]c4ccccc34)CC2)CC1)c1cc2cccc([N+](=O)[O-])c2[nH]1 (centres undefined) | 101% (active) | 36% (inactive) | -1% (inactive) | 103% (active) | inactive | inactive | inactive | inactive
Cc1ccc(/C=C/C(=O)NC2CCC(CN3CCC(c4c[nH]c5ccccc45)CC3)CC2)cc1 (centres undefined) | 66% (active) and 69% (active) | 32% (inactive) and 41% (inactive) | -2% (inactive) and 3% (inactive) | 101% (active) | inactive | inactive | inactive | inactive
NC(=NCCCCCCN=C(N)/N=C(\N)c1ccc(Cl)cc1)/N=C(\N)c1ccc(Cl)cc1 | 99% (active) | 10% (inactive) | -9% (inactive) | 98% (active) | inactive | inactive | inactive | inactive

Compound | growth inhibition [1] | inhibition [2] | inhibition [3] | growth inhibition [4] | outcome [5] | outcome [6] | outcome [7] | outcome [8]
CN(c1cc(NC(=O)c2cccs2)ccn1)C1CCN(Cc2cccc(C#N)c2)CC1 | 69% (active) | 59% (active) | 4% (inactive) | 90% (active) | inactive | inactive | inactive | inactive
CC(=O)C1(c2ccccc2)CCN(CCC2(c3ccc(Cl)c(Cl)c3)CN(C(=O)CC(C)C)CCO2)CC1 (centres undefined) | 94% (active) | 7% (inactive) | 0% (inactive) | 92% (active) | inactive | inactive | inactive | inactive
COc1cccc(C=CC(=O)NC2CCC(CN3CCC(c4c[nH]c5ccccc45)CC3)CC2)c1OC (centres undefined) | 40% (inactive) | 37% (inactive) | -1% (inactive) | 102% (active) | inactive | inactive | inactive | inactive
CC[C@H]1CN2CC[C@H]1C[C@H]2[C@H](O)c1cc(-c2ccccc2C(F)(F)F)nc2ccc(OC)cc12 | 99% (active) | -4% (inactive) | -5% (inactive) | 98% (active) | inactive | inactive | inactive | inactive
Cc1[nH]c2ccccc2c1C1=CCN(C[C@H]2C[C@@H]2C(=O)c2ccccc2)CC1 | 88% (active) | 18% (inactive) | -3% (inactive) | 95% (active) | inactive | inactive | inactive | inactive
O=C(/C=C/c1ccc(Cl)c(Cl)c1)N1CC[C@H]2C[C@H](N3CCC(c4c[nH]c5ccccc45)CC3)CC[C@@H]2C1 | 99% (active) | 31% (inactive) | 0% (inactive) | 100% (active) | inactive | inactive | inactive | inactive
O=C(/C=C/c1ccccc1Cl)NC1CCC(CN2CCC(c3c[nH]c4ccccc34)CC2)CC1 (centres undefined) | 35% (inactive) and 51% (active) | 33% (inactive) and 41% (inactive) | -2% (inactive) and 3% (inactive) | 99% (active) and 100% (active) | inactive | inactive | inactive | inactive
COc1ccc(OC)c(CNCC(O)c2cc(C(F)(F)F)cc(C(F)(F)F)c2)c1 (centres undefined) | 100% (active) | 7% (inactive) | 6% (inactive) | 92% (active) | inactive | inactive | inactive | inactive
Cc1ccc2[nH]cc(C3CCN(CC4CCC(NC(=O)/C=C/c5ccc(Cl)c(Cl)c5)CC4)CC3)c2c1 (centres undefined) | 46% (inactive) and 86% (active) | 29% (inactive) and 37% (inactive) | -10% (inactive) and 0% (inactive) | 101% (active) and 94% (active) | inactive | inactive | inactive | inactive
CCCCCC(C)C(C)c1cc(O)c2c(c1)O[C@@]1(C(C)C)CC(O)[C@H](C)[C@@H]2C1 (some centres undefined) | 87% (active) | 1% (inactive) | -3% (inactive) | 93% (active) | inactive | inactive | inactive | inactive
O=C1c2ccccc2CCC1CCN1CC=C(c2c[nH]c3ccccc23)CC1 (centres undefined) | 83% (active) | 5% (inactive) | 7% (inactive) | 89% (active) | inactive | inactive | inactive | inactive
Cc1ccc(-n2nc(C)c3c2NC(=O)CSC3c2ccsc2)cc1 (centres undefined) | 11% (inactive) | -14% (inactive) | 2% (inactive) | 97% (active) | inactive | inactive | inactive | inactive
CC(C)CNCc1cccc(-c2ccc(CN(C(=O)NC3CCCCC3)C3CCN(Cc4ccccc4)CC3)cc2)c1 | 51% (active) | 27% (inactive) | -2% (inactive) | 97% (active) | inactive | inactive | inactive | inactive
Cc1cc2cc(CNCCc3ccccc3Br)ccc2nc1N | 91% (active) | 31% (inactive) | -1% (inactive) | 98% (active) | inactive | inactive | inactive | inactive
Fc1ccc(N(c2nc(-c3cc(F)cc(C(F)(F)F)c3)cs2)C2CCNCC2)cc1 | 10% (inactive) | 35% (inactive) | -3% (inactive) | 95% (active) | inactive | inactive | inactive | inactive
CC(C)N(C)C(=O)n1cnc(S(=O)(=O)C2C[C@@H]3CC[C@H]2C3)n1 (some centres undefined) | 96% (active) | 26% (inactive) | 6% (inactive) | 97% (active) | inactive | inactive | inactive | inactive
CC[C@H]1CN2CC[C@H]1C[C@H]2[C@H](O)c1cc(-c2ccc(F)cc2)nc2ccc(OC)cc12 | 98% (active) | 34% (inactive) | 5% (inactive) | 99% (active) | inactive | inactive | inactive | inactive
CC(C)CCNC(=O)c1cc(C(=O)c2cc(F)ccc2O)cn(CCC(C)C)c1=O | 45% (inactive) | 14% (inactive) | -1% (inactive) | 100% (active) | inactive | inactive | inactive | inactive
CCCCCOc1ccc(CC(C)NCC(O)c2cccc(Cl)c2)cc1 (centres undefined) | 99% (active) | 0% (inactive) | 2% (inactive) | 101% (active) | inactive | inactive | inactive | inactive
